Results reported in PubChem BioAssay (NCI).
The panel holds about 83,000 compounds, 20% with a hit somewhere; the sample as a whole holds those more often.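 For each line, cells grew in 96-well plates with the test compound present at a single concentration for 48 hours.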 A number with no mark means an inactive call. Active and inactive are the calls of the source. How the source made its calls: active means growth percent below 10; inactive means the rest.

The compounds below were run on OVCAR-8 ovarian (assay: NCI-60 one-dose screen, 48 h (100 = growth as untreated, 0 = no growth, -100 = all killed)). Conditions: 10 µM unless noted.
In the case of COc1ccc2c(c1)OC13Oc4cc(OC)ccc4C=C1CCCCC3=C2, the growth is reported as 92.5%. In the case of C/C(=N/Nc1nc2ccccc2n1C)c1ccccn1, the growth is reported as 0.773% (active). For Cc1nc2sc(C(=O)Nc3cccc4ccccc34)c(N)c2cc1C(C)O (configuration not stated), the growth was 16.2%. Work on N#Cc1c(-c2ccc(F)cc2)c(C#N)c2c(C#N)c(N)nn2c1N yielded a growth of 103%. For CCOc1ccc(C2N(c3cc(OC)c(OC)c(OC)c3)C(=O)C2(F)F)cc1 (configuration not stated), the growth was 43.2%. In the case of CCOc1ccccc1C(=O)/C=C/c1cc2ccccc2[nH]c1=O, the growth is reported as 7.43% (active). Cc1ccc(C2=N[C@H]3CCC[C@@H]3N(c3ccccc3)C(C(Cl)Cl)=N2)cc1 was tested, and the growth was 113%. COc1cc(/C=C/CO)cc(OC)c1O[C@@H]1O[C@H](CO)[C@@H](O)[C@H](O)[C@H]1O gave a growth of 98.8%. In the case of COc1ccc(C(=S)c2cc(OC)c(OC)c(OC)c2)cc1OC(=O)CCl, the growth is reported as 14.4%. With O=C1CCC23OC(c4ccccc4N12)C(O)C(O)C3O (configuration not stated) the growth was 99.3%. COc1cc(/C=C/C(=O)c2cccs2)ccc1OCc1ccc(Cl)nc1 showed a growth of 80.2%. Compound O=c1c2ccccc2oc2ccc(OCCCCCN3CCCCCC3)cc12 has a growth of 75.5%. For C=C1C(=O)O[C@H]2[C@H]1CC/C(COC(=O)NCC(=O)Nc1ccc(OC)c(C(N)=O)c1O)=C\CC[C@@]1(C)O[C@@H]21, the growth was 75.3%. Work on COc1ccc(-c2[nH]c3ccccc3c2C=C(C#N)C#N)cc1 yielded a growth of 19.4%. With COC(=O)/C=C/c1cc(OC(C)=O)c2c(c1)C(C(=O)OC)C(c1ccc(OC(C)=O)c(OC(C)=O)c1)O2 (configuration not stated) the growth was -12.5% (active). With Nc1cc(N)c(S(=O)(=O)O)cc1N=Nc1cc([N+](=O)[O-])ccc1O the growth was 99.5%. CC1CCN(CCCCCOc2ccc3oc4ccccc4c(=O)c3c2)CC1 gave a growth of 81%. CCOC(=O)C1=C(C)n2nc(CC#N)c(C#N)c2NC1c1ccc(Cl)cc1 (configuration not stated) was tested, and the growth was 108%. Cc1cccc(C)c1NCc1nnc(-c2ccco2)o1 gave a growth of 98.2%. Compound COC(=O)/C=C1\SC(=Nc2cccc(Cl)c2)N(CCc2c[nH]c3ccccc23)C1=O has a growth of 51.4%. COc1ccc(C(C)c2cc(OC)c(OC)c(OC)c2)cc1 (configuration not stated) showed a growth of 10.9%. Compound CCO/C=N/S(=O)(=O)c1cc2c(cc1Cl)NC=NS2(=O)=O has a growth of 100%. Compound COc1ccc([C@H]2[C@@H](F)C(=O)N2c2cc(OC)c(OC)c(OC)c2)cc1F has a growth of 13.7%. With O=C(CN1N=C(c2ccc(F)cc2)CCC1=O)Nc1nccs1 the growth was 98.6%. Work on Nc1cc(N)nc(SCC(=O)O)n1 yielded a growth of 100%. With CCOC(=O)NCCc1nc2c([nH]1)c(=O)n(C)c(=O)n2C the growth was 107%. CC1(c2ccccc2Cl)NC(=O)NC1=O (configuration not stated) was tested, and the growth was 102%. Compound C=C1C(=O)O[C@H]2[C@H]1CC/C(COC(=O)n1ccnc1)=C\CC[C@@]1(C)O[C@@H]21 has a growth of 99.8%. COc1ccccc1-c1ccc2nc(NC(=O)Nc3cc(C(F)(F)F)cc(C(F)(F)F)c3)sc2c1 was tested, and the growth was 9.39% (active). O=C1NC(SCc2ccc(F)cc2)=N/C1=C/c1cccc(OCc2ccc(Cl)cc2)c1 showed a growth of 52.8%. O=C(CCc1nnc2sc(OCc3ccccc3)nn12)c1nc2ccc([N+](=O)[O-])cc2[nH]1 showed a growth of 94.7%. Nc1c(C(=O)Nc2ccccn2)sc2nc3c(cc12)CCCC3 gave a growth of 65%. Cc1nnc(/N=C2\NC(=O)/C(=C/c3ccsc3)S2)s1 gave a growth of 104%. In the case of Cc1cc(Nc2nc(SCc3ccc(C(=O)Nc4ccc(F)cc4N)cc3)nn3cccc23)n[nH]1, the growth is reported as 15.4%. Oc1c(CCl)cc(Cl)cc1Cc1cc(Cl)cc(Cc2cc(Cl)cc(CCl)c2O)c1O was tested, and the growth was 16.7%. COc1ccc(C2N(c3cc(OC)c(OC)c(OC)c3)C(=O)C2(F)F)cc1F (configuration not stated) was tested, and the growth was 44.1%. COc1cc2c(cc1OC)C(Sc1ccc(Cl)cc1)c1c(nc(N)c(C#N)c1N)O2 (configuration not stated) was tested, and the growth was 1.28% (active).
